CYP2C9 act = increases human cytochrome P450 2C9 activity. activation factor at 5 µM. recombinant CYP2C9, luciferin-H conversion, luminescence; stronger effect = higher value; factor 1 = untreated enzyme, 0 = blocked. P11712. hit rate 1.4% among 96,000;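 active means activation factor of 2 or more for CYP2C9 at a 5 µM dose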;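 further: 0 = sulfaphenazole-blocked wells and 1 = vehicle-only wells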
PTK2B oligo ant = antagonists of human Pyk2 oligomerization. Q293 cells, Pyk2 FERM NanoBiT luminescence; stronger effect = lower value. z-score (the deposit names both 25 µM and 10 µM). hit rate 0.83% among 99,000. AID 1347419;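 active means Z-score of -3 or lower, scaled per plate to the spread of control and sample wells; inactive means z-score above -3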;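 further: negative z-score means lost luminescence so less FERM oligomerization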
CYP2C19 act = increases human CYP2C19 enzyme activity; recombinant CYP2C19, luciferin-H EGE luminescence; stronger effect = higher value; 0 = fully inhibited enzyme, 1 = untreated enzyme; AID 1025; activation factor at 5 µM; P33261; 96,000 tested, under 10 active;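 active means activation factor of at least 2 at 5 µM in the primary screen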;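 further: 0 = wells with 2.5 mM tranylcypromine and 1 = vehicle-only wells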
Target sequence (P33261 whole entry, looked up): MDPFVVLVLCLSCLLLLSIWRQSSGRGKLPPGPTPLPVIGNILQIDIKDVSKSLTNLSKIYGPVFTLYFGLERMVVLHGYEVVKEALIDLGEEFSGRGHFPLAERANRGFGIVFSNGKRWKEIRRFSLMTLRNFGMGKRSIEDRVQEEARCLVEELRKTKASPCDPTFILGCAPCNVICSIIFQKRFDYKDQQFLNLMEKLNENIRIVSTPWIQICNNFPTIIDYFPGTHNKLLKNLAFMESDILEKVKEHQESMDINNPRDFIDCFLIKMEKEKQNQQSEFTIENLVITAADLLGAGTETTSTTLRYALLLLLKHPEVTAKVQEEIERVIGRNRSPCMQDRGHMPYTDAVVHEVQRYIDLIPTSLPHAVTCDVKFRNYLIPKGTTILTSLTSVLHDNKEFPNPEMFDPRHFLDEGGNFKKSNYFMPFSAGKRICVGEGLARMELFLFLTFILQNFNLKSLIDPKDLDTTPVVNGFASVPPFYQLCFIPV
CYP2C9 inh = inhibitors of human CYP2C9; CYP2C9 Supersomes, luciferin-H conversion, luminescence; inhibition, % at 5 µM; hit rate 20% among 96,000;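 active means blocking of liver enzyme CYP2C9 beyond about 50% at 5 µM, limit read from the data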
CYP2C19 inhib = inhibitors of human CYP2C19 | P33261 | CYP2C19 Supersomes, luciferin-H EGE luminescence, 30 min | inhibition, % at 5 µM | hit rate 21% among 96,000;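 active means CYP2C19 inhibition above a set limit at 5 µM in the primary screen, cut at about 50% in these data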;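 further: plate controls were negative control wells for no effect and 2.5 mM tranylcypromine positive control for full effect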
Numbers without * were called inactive; . = not tested or not shown. Sampled rows, rich in hits. Any-hit rate of the full collection: about 28%.

SMILES	CYP2C9 act	PTK2B oligo ant	CYP2C19 act	CYP2C9 inh	CYP2C19 inhib
CCCC(=O)Nc1ccc2oc(-c3ccncc3)nc2c1	0.2	-0.57	0.4	78*	56*
CCN1CCN(S(=O)(=O)c2cc(OCC(=O)NC3CCCCC3)c(C)cc2Cl)CC1	0.4	1.4	0.7	56*	33
CCOC(=O)N1CCC(n2c(=S)[nH]c3cc(OC)c(OC)cc3c2=O)CC1	0.9	-0.95	1	12	3
CCOC(=O)c1ccc2c(c1)NC(=O)C(N1CCN(c3ccc(OC)cc3)CC1)S2 (stereo not drawn)	1	.	1.1	1	-14
c1ccc(Oc2ccc(-n3cnnn3)cc2)cc1	0.6	2.5	0.2	43	82*
O=c1oc2cc(Br)ccc2n1CSC1=NCCS1	1	0.24	0.8	3	23
Cc1nc2cc(N3CCOCC3)c(NC(=O)C3CC3)cc2c(=O)n1Cc1ccccc1	0.7	-0.65	0.8	28	16
O=C(c1cccc(F)c1)N1CCN(Cc2ccco2)CC1	0.9	1	0.3	10	69*
O=C(CCn1c(=O)oc2ccccc21)Nc1cccc(Cl)c1	2*	.	0.4	-102	55*
CCC1(C)Cc2c(c(=O)n(-c3ccccc3)c3ncnc(N)c23)CO1 (stereo not drawn)	1	-0.22	1.2	-4	-15
COC(=O)c1[nH]c2c(c1C)C(=O)CC(c1ccc(C)cc1)C2 (stereo not drawn)	0.7	0.21	1	31	1
O=C(Cn1cc2c(n1)CCCC2)NCc1cccc(Cl)c1	1.9	.	0.5	-93	48
O=C1C(=O)N(c2cccc(Cl)c2)C(c2ccccc2[N+](=O)[O-])/C1=C(\O)c1ccccc1 (stereo not drawn)	0.1	-0.15	0.9	86*	10
O=C(CCC(=O)N(CC(=O)NC1CCCCC1)c1ccc2c(c1)OCO2)Nc1ccccn1	0.6	-0.23	0.6	44	39
CC1=NNC(=O)C1C(c1ccccc1)C(C#N)C#N (stereo not drawn)	0.8	1.2	0.7	24	25
CC(C)CNC(=O)c1ccc(Cl)c(Cl)c1	0.9	-0.7	0.7	9	32
CCOc1ccc(N(CC(=O)Nc2cccc(OC)c2)S(=O)(=O)c2c(C)noc2C)cc1	0.1	.	0.1	92*	93*
COc1cc(OC)cc(C(=O)NCc2nc(-c3ccccc3)no2)c1	0.4	0.42	0.3	61*	73*
CCN=C1SC(CC(=O)Nc2sc(C)c(C)c2C(=O)OC)C(=O)N1CC (stereo not drawn)	0.8	-1.5	0.6	17	42
COCCn1c(SCC(=O)c2ccc3c(c2)OCCO3)nnc1-c1ccoc1C	0.6	-0.34	0.8	45	22
CN(C)CC(C)(C)CNC(=O)C1CCN(Cc2ccccc2O)CC1	0.9	0.3	1	11	4
CCCCCn1c(=O)c(F)cn(Cc2ccc(OC)c([N+](=O)[O-])c2)c1=O	0.5	0.55	0.9	52*	12
Cc1ccn(C(=O)c2ccc(NC(=O)C3CCCCC3)cc2)n1	0.8	-0.15	0.6	17	41
C=CCn1c(-c2cc(Cl)ccc2OC)n[nH]c1=S	0.5	1	0.2	50*	82*
C/C(=N\NC(=O)c1ccccc1)c1ccc(N2CCOCC2)cc1	0.7	0.17	0.7	26	27
SMILES	CYP2C9 act	PTK2B oligo ant	CYP2C19 act	CYP2C9 inh	CYP2C19 inhib
CCOC(=O)C1=C(C)NC2=C(C(=O)CC(c3ccc(OC)c(OC)c3)C2)C1c1ccc(C)o1 (stereo not drawn)	0.4	-0.28	0.8	59*	19
CCN1C(=O)CC(C(=O)Nc2ccc(F)cc2)SC1=Nc1cccc(OC)c1 (stereo not drawn)	0.2	-1.4	0.4	84*	62*
O=C1c2ccccc2-c2nnc(-c3ccccc3)cc21	0.8	-0.52	0.7	21	25
CCCn1cc(NC(=O)C2CC(c3cccc(Br)c3)=NO2)cn1 (stereo not drawn)	1.4	0.28	0.6	-38	42
CCN(CCCNC(=O)COc1cc(=O)n(CC)c2ccccc12)Cc1ccccc1	1	0.97	0.9	2	6
O=C(NCc1ccccc1)NC(=O)c1ccncc1	0.2	1.1	0	82*	95*
CCN1C(=O)/C(=C\c2cccs2)C(C(=O)OC)=C1C	0.5	0	0.9	51*	14
COc1ccc(C2(C(=O)N3CCCC3)CCOCC2)cc1OC	0.9	0.76	1	6	2
Cc1csc(SCCn2c(N3CCCC3)nc3c2c(=O)[nH]c(=O)n3C)n1	0.6	-0.81	0.7	42	27
COc1ccc(S(=O)(=O)Nc2ccc3c(c2)OCCO3)cc1Cl	0.1	-2	0	93*	99*
NC(=O)c1ccsc1NC(=O)CSc1nc2ccccc2c(=O)n1CCCO	0.4	-1.4	0.6	58*	44
O=C(C1CC1)N1CCc2cc(Br)cc(S(=O)(=O)N3CCN(c4ccccn4)CC3)c21	0.1	0.23	0.3	95*	72*
COCCNC(=O)CSc1nc(-c2ccc(OC)c(OC)c2)cc(C(F)(F)F)n1	0.4	-0.33	0.6	60*	36
CCCCCn1c(N)c(-c2nc3ccccc3s2)c2c([N+](=O)[O-])nn(CC)c(=O)c21	0.3	0.65	1	72*	-2
O=C(CC1CCCC1)Nc1nnc(C2CC2)s1	0.8	-0.17	0.5	17	52*
COc1cc2c(cc1NC(=O)c1cncc(Br)c1)oc1ccccc12	1.1	1	1.2	-15	-20
Cc1ccc(CNC(=O)c2cc3c(C)nc4ccccc4c3o2)cc1	0.9	.	0.9	10	14
CCN1CCN(c2ncnc3c2cnn3-c2ccccc2)CC1	0.9	.	0.9	8	13
Cc1ccc(N(CCCCN2C(=O)c3ccccc3C2=O)C(=O)c2cccs2)cc1	0.3	-1.8	0.4	66*	61*
CCOC(=O)Cc1csc(NC(=O)c2ccc(C)o2)n1	0.3	1.8	0.3	72*	73*
Cc1cc(=O)[nH]c(SCC(=O)Nc2ccccc2C#N)c1C#N	0.3	0.54	0.4	71*	64*
O=C(NC1CCCC1)C(c1ccsc1)N(C(=O)Cc1cccs1)c1cccc(F)c1 (stereo not drawn)	0.9	-0.17	1	8	3
CCNS(=O)(=O)c1ccc(C)c(-n2cnnn2)c1C	.	1.4	.	.	.
O=C(CCn1nc(-c2ccccc2)c2ccccc2c1=O)N1CCN(c2ccccc2)CC1	0.1	-0.71	0.1	85*	90*
CC(C)N(Cc1nc(-c2ccccc2)no1)C(=O)c1ccc(Br)o1	0.4	-0.58	0.3	64*	73*
SMILES	CYP2C9 act	PTK2B oligo ant	CYP2C19 act	CYP2C9 inh	CYP2C19 inhib
O=C(CSc1nnc2scc(-c3ccc(Cl)cc3)n12)NCc1ccc2c(c1)OCO2	0.6	0.15	0.7	43	26
CC(=O)c1cccc(OCC(=O)c2cc(C)n(-c3cc(C)on3)c2C)c1	0.2	0.43	0.1	78*	86*
CC(C)(C)n1nnnc1C(c1ccc(C(F)(F)F)cc1)N(Cc1ccc(F)cc1)Cc1ccco1 (stereo not drawn)	.	-0.44	.	.	.
CCC1(CC)NC(=S)N(Nc2ccccc2)C1=O	1	0.53	0.7	-3	30
CCn1c(C)cc(/C=C2\NC(=O)N(CC(=O)Nc3cccc(C)c3)C2=O)c1C	0.6	0.02	0.9	40	13
CCOC(=O)CNC(=O)CSc1nc(N(C)C)nc(N2CCOCC2)n1	0.8	1.5	0.2	22	84*

Screens (PubChem BioAssay)
